Source: PubChem BioAssay
SSB-PriA inh: inhibitors of Klebsiella pneumoniae PriA binding to SSB C-terminal tail; AID 1272365; AlphaScreen SSBct-PriA binding, biotinylated peptide; actives 0.6% (n = 430,000); inhibition, % at 33 µM; in the data active = inhibition mostly above about 37%, no sharp cut-off; inactive = mostly below about 20%
PfHsp40 yeast: restores yeast growth despite PfHsp40 toxicity; S. cerevisiae expressing PfHsp40, growth rescue, ATP luminescence; growth rescue, % at 12.5 µM; actives 0.68% (n = 340,000); in the data active = growth rescue above about 28%, passing the limit was not always enough;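 also: yeast W303a lacking pdr1 and pdr3 grown in galactose medium; growth measured after three days at 30 °C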
MazF activator: increases E. coli MazEF RNase cleavage of RNA | P0AE70 | FAM/BHQ RNA-DNA oligo cleavage fluorescence, 5 h | actives 0.32% (n = 350,000) | AID 504720 | activation, % at 20 µM; in the data active = activation above about 50%
Target sequence (P0AE70 whole entry, looked up): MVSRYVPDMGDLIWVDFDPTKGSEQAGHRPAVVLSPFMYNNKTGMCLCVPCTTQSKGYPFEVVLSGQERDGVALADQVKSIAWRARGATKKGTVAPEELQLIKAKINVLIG
PrP 5UTR inh: suppresses PrP 5' UTR mRNA reporter expression. cell-based PrP 5' UTR mRNA reporter, plate reader. inhibition, % (concentration not given with the values). actives 0.35% (n = 340,000); in the data active = inhibition above about 52%
PrPC TRFRET: reduces human prion protein on the cell surface. P04156. cell surface PrPC, TR-FRET read-out. inhibition, % at 13.8 µM. actives 0.43% (n = 370,000); in the data active = inhibition above about 24%
Large screens that a line does not name were inactive. Compounds with a hit are over-represented: about 1.8% of the library has one in this group of screens.

COc1ccc(N=N/C(=C\O)C(=O)c2cccs2)cc1	PfHsp40 yeast 478 (no result: SSB-PriA inh)
CCC(C)c1ccc(O)c(NC(=S)NC(=O)c2cccnc2)c1 (stereo not given)	PfHsp40 yeast 54
OC(COCCOc1ccc(Br)cc1)CN1CCN(c2ccccn2)CC1 (stereo not given)	none (no result: PfHsp40 yeast, MazF activator, PrP 5UTR inh, PrPC TRFRET)
Cc1ccc(C)c(N2N=C(C(=O)O)CCC2=O)c1	none
CCCc1cc(-n2ccnc2)n2c(nc3ccccc32)c1C#N	MazF activator 82.1
c1ccc(-c2cccc(-c3ccccn3)n2)nc1	SSB-PriA inh 104 (no result: PrPC TRFRET)
COC(=O)C1=C(C)N(Cc2ccco2)C(=O)/C1=C\c1ccc(N(C)C)cc1	MazF activator active
CCOC(=O)c1sc(-c2ccccc2C)nc1C	none (no result: PfHsp40 yeast, MazF activator, PrP 5UTR inh, PrPC TRFRET)
O=C(CCl)c1ccc(O)c2ncccc12	SSB-PriA inh 121 (no result: PfHsp40 yeast, MazF activator, PrP 5UTR inh, PrPC TRFRET)
Cc1ccccc1C(=O)N=c1ccn(-c2nc3ccccc3nc2NS(=O)(=O)c2ccc(F)cc2)cc1	none
C[C@]12C(=O)N(c3ccccc3)C(=O)N1[C@@H]1c3ccccc3OC[C@@H]1[C@H]2c1ccccc1	none
O=C(CSc1n[nH]c(=O)[nH]c1=O)NN=C/C=C\c1ccccc1	none (no result: PfHsp40 yeast, MazF activator, PrP 5UTR inh, PrPC TRFRET)
Brc1nc(-c2ccccn2)n[nH]1	SSB-PriA inh 142 (no result: PfHsp40 yeast, MazF activator, PrP 5UTR inh, PrPC TRFRET)
COCCN1CCCc2ccc(NS(=O)(=O)Cc3cccc(C)c3)cc21	SSB-PriA inh 40 (no result: PfHsp40 yeast, MazF activator, PrP 5UTR inh, PrPC TRFRET)
CN(C)/C=C(\C#N)C(N)=C(C#N)C#N	none
COc1ccc(-c2csc(NC(=O)c3ccccc3Br)c2C(=O)O)cc1	PfHsp40 yeast 58
CN(C)C(CNC(=O)c1c(F)cccc1F)c1ccsc1 (stereo not given)	none (no result: PfHsp40 yeast, MazF activator, PrP 5UTR inh, PrPC TRFRET)
COC(=O)c1ccccc1SCc1csc(C)n1	none
CCC(CO)Oc1cc(NCc2ccc(Cl)cc2Cl)c2ncn(C(C)C)c2c1 (stereo not given)	SSB-PriA inh 39
COc1ccc(N=Nc2cc(C)ccc2O)cc1	SSB-PriA inh 77
Cc1cc(-c2ccco2)c(C#N)c2nc3ccccc3n12	MazF activator active
O=C(CC(c1ccccc1)c1ccccc1)Nc1ccc(Cl)cn1	PrPC TRFRET 29
CN1CCN(C(=O)c2cc(COc3c(F)cccc3F)on2)CC1c1ccccc1 (stereo not given)	PfHsp40 yeast 80
O=C(N=c1ccn(-c2nc3ccccc3nc2NS(=O)(=O)c2ccccc2)cc1)c1cccs1	MazF activator 413
O=c1oc2ccccc2cc1-c1nc(-c2cccs2)cs1	MazF activator 141
Cc1ccc(Cn2c(SCC(=O)Nc3ncn[nH]3)nc3ccccc3c2=O)cc1	SSB-PriA inh 90 (no result: PfHsp40 yeast, MazF activator, PrP 5UTR inh, PrPC TRFRET)
CC1CCN(c2cc(N3CCOCC3)c(F)cc2[N+](=O)[O-])CC1	SSB-PriA inh 58
CCCCn1c(=O)[nH]c(=O)c2c1nc(-c1cccc(OC)c1)n2C	none
Cc1ccc2nc(NCCCN3CCOCC3)sc2c1	none (no result: PfHsp40 yeast, MazF activator, PrP 5UTR inh, PrPC TRFRET)
O=C(NN=C1CCCCc2ccccc21)c1ccccn1	none (no result: PfHsp40 yeast, MazF activator, PrP 5UTR inh, PrPC TRFRET)
COc1ccc2nc(/N=C/c3c(C)[nH]n(-c4ccc(C)cc4)c3=O)sc2c1	none (no result: SSB-PriA inh)
COc1cc(C)c(C(=O)Oc2cc(C)c(C(=O)O)c(O)c2)c(O)c1	none
COCCN1CCCc2ccc(NC(=O)c3cccc(Br)c3)cc21	SSB-PriA inh 56 (no result: PfHsp40 yeast, MazF activator, PrP 5UTR inh, PrPC TRFRET)
Cc1coc2c1C(=O)C(=O)c1c-2ccc2c1CCCC2(C)C	PfHsp40 yeast inconclusive
CCOC(=O)C1CCCN(C(=O)COC(=O)c2cc(=O)c3ccccc3o2)C1 (stereo not given)	none
C[C@H](NC(=O)c1ccco1)C(=O)Nc1ccc(S(=O)(=O)N2CCCC2)cc1	none
Cc1ccc(-c2ccc(=O)n(Cc3nc(-c4cccc(C(F)(F)F)c4)no3)n2)cc1C	none (no result: PfHsp40 yeast, MazF activator, PrP 5UTR inh, PrPC TRFRET)
CCCOc1cccc(C2C(C(=O)c3ccco3)=C(O)C(=O)N2CCCn2ccnc2)c1 (stereo not given)	none
O=C(O)c1ccc(O)c2ncccc12	none (no result: SSB-PriA inh, PfHsp40 yeast, MazF activator, PrP 5UTR inh)
CC1CCCN(C(=O)c2ccc3c(c2NCCO)C(=O)c2ccccc2C3=O)C1 (stereo not given)	SSB-PriA inh 64
CC(Cc1ccccn1)NC(=O)c1ccc(OC2CCN(CCc3ccccc3)CC2)cc1 (stereo not given)	none
CCOc1cc(C)c(S(=O)(=O)NC(C)c2ccccc2)cc1C (stereo not given)	none (no result: PfHsp40 yeast, MazF activator, PrP 5UTR inh, PrPC TRFRET)
O=C(NNC(=O)c1ccccc1OCc1ccc(F)cc1)c1ccccc1O	PfHsp40 yeast 43
O=C(c1csc2nc(-c3ccccc3)cn12)N1CCN(c2ccccc2)CC1	SSB-PriA inh active (no result: PfHsp40 yeast, MazF activator, PrP 5UTR inh, PrPC TRFRET)
COc1cc2cnc(-c3ccccc3)c(C(=O)c3ccc(F)cc3)c2cc1OC	PfHsp40 yeast 411
Nn1c(-c2ccccn2)n[nH]c1=S	SSB-PriA inh 83 (no result: PfHsp40 yeast, MazF activator, PrP 5UTR inh, PrPC TRFRET)
O=C(c1cc(COc2c(F)cccc2F)on1)N1CCC(c2ccccc2F)C1 (stereo not given)	none
O=C(Cc1ccccc1)Nc1ccc(-c2ccc3nnc(-c4ccccn4)n3n2)cc1	SSB-PriA inh 95 (no result: PfHsp40 yeast, MazF activator, PrP 5UTR inh, PrPC TRFRET)
O=C(Cc1cccc(NC(=O)C2CCCN(C(=O)C3CC3)C2)c1)Nc1cccc(C(=O)N2CCCCC2)c1 (stereo not given)	none
O=C(NCCNc1ccc(Nc2ccccn2)nn1)[C@@H]1CCCO1	SSB-PriA inh 52 (no result: PfHsp40 yeast, MazF activator, PrP 5UTR inh, PrPC TRFRET)
CCOc1ccccc1NC(=O)Cn1nnc(C(=O)NCc2ccc3c(c2)OCO3)c1N	MazF activator 65
COc1ccc(-c2cn3c(C)c(C(=O)N(C)c4ccccc4)sc3n2)cc1	SSB-PriA inh 38 (no result: PfHsp40 yeast, MazF activator, PrP 5UTR inh, PrPC TRFRET)
CCCn1c(C)cc(C(=O)CN2C(=O)c3ccccc3S2(=O)=O)c1C	none (no result: SSB-PriA inh, PfHsp40 yeast, PrP 5UTR inh)
Cc1ccc(O)c(N=Cc2cc(Cc3ccccc3)cc([N+](=O)[O-])c2O)c1	PfHsp40 yeast 124
COc1ccc(/C=C/C(=O)NC(=S)N2CC3C[C@H](C2)Cn2c3cccc2=O)cc1OC	none (no result: PfHsp40 yeast, MazF activator, PrP 5UTR inh, PrPC TRFRET)
Cc1cc(C(=O)N/N=C/c2cc(Br)cc([N+](=O)[O-])c2O)c2ccccc2n1	PfHsp40 yeast 184 (no result: SSB-PriA inh)
CC(C)(CNS(=O)(=O)c1ccc(Br)s1)N1CCOCC1	none
Oc1cccc(/C=N/N(Cc2ccccc2)c2ccccc2)c1	PfHsp40 yeast 345 (no result: SSB-PriA inh)
Cc1cccc(-c2nc(C)c(-c3cc(C(=O)N4CCc5ccccc5C4)n[nH]3)s2)c1	none (no result: PfHsp40 yeast, MazF activator, PrP 5UTR inh, PrPC TRFRET)
COc1ccc(CSc2cccc3cccnc23)cc1[N+](=O)[O-]	SSB-PriA inh 45
O=c1ccc(-c2n[nH]c(=S)n2-c2ccc(F)c(Cl)c2)n[nH]1	PfHsp40 yeast 52
Cc1ccc(O)c(C2=Nc3ccccc3N=C(c3ccco3)C2)c1	MazF activator 82
COc1ccc(NC(=O)c2ccc(-c3ccc(-c4noc(C)n4)cc3C)cc2)cc1N1CCN(C)CC1	SSB-PriA inh 39
CCOc1ccc(C(=O)NCC(=O)NC(C)c2ccc(-n3ccnc3)cc2)cc1OCC (stereo not given)	none
Cc1cccc(NC(=O)c2cc(=O)n(Cc3ccccc3)c(=O)[nH]2)c1	none
COc1ccc(OC)c2[nH]c(C(=O)N3CCC(C(=O)O)CC3)cc12	none
Cc1cc(C)c(CSc2ncc(-c3ccc([N+](=O)[O-])cc3)[nH]2)c(C)c1	MazF activator 76
Cc1cnc([N+](=O)[O-])n1CCOC(=O)NC(=O)c1ccc(C(F)(F)F)cc1	none
CCOC(=O)c1c(C)[nH]c(C(=O)N/N=C\c2ccccc2O)c1C	PfHsp40 yeast 37 (no result: SSB-PriA inh)
Oc1ccc(COCc2ccccc2)c2cccnc12	SSB-PriA inh 84, PfHsp40 yeast inconclusive
COc1ccc(N2C(=O)C(Cl)=C(Nc3ccccc3O)C2=O)cc1	PfHsp40 yeast 82
